# Measured values from paper PMC4336329 (PLoS ONE, 2015).
# Out of some 310,000 compounds screened, about 14,000 (4.5%) showed an effect of 50% or more. Effects have a minus sign here. The list comes from a sample in which strong results are over-represented; it also holds similar structures and randomly drawn compounds.
# Biological target: human ether-à-go-go-related gene (hERG) potassium channel (human, UniProt Q12809)
# Experiment: primary screen, population patch clamp on CHO cells stably expressing hERG; higher = less effect of the substance
# 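Note: peak tail current of the secondary pulse compared with the same well before compound.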
# human ether-à-go-go-related gene (hERG) potassium channel, sequence (Q12809 whole entry, looked up): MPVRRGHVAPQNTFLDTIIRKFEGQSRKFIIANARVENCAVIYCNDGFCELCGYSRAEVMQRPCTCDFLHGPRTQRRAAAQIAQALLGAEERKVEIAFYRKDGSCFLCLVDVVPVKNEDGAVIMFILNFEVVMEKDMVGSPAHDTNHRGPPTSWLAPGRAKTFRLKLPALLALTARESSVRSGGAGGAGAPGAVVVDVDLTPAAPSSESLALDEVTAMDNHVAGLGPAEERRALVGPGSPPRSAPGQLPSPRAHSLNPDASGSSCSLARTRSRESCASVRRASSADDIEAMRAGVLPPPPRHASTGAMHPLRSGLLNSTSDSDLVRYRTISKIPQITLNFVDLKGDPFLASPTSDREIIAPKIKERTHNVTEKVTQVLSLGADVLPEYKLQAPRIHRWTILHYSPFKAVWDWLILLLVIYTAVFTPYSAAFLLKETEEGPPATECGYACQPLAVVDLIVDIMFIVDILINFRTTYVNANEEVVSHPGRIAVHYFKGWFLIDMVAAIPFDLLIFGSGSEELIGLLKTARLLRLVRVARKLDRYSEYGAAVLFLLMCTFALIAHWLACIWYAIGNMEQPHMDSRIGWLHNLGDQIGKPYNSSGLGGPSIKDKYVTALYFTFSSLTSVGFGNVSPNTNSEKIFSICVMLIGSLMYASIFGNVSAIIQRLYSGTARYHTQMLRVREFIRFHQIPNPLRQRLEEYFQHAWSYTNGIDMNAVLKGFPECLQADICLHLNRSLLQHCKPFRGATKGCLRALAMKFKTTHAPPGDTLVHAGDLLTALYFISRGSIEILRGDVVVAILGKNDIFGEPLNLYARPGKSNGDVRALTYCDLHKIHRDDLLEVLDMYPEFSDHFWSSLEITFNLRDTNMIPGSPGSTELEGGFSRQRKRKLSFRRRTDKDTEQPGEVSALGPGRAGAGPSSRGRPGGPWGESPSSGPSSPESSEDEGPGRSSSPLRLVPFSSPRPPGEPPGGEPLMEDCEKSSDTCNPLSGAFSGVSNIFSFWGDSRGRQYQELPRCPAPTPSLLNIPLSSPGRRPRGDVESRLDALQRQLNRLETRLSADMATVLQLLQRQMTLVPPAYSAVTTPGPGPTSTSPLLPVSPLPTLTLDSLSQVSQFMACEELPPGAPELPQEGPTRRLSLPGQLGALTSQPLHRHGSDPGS
row,SMILES,"hERG current change (%, negative = inhibition) at 10uM [%]"
1,CC(C)C(=O)NNS(=O)(=O)c1ccccc1[N+](=O)[O-],3.1
2,O=C(/C=C/c1ccc2c(c1)OCO2)Nc1cccnc1,-66.4
3,CN(CC(=O)Nc1ccc(Cl)c(C(F)(F)F)c1)C(=O)c1cn2ccccc2n1,-61.9
4,CCC(=O)N1CCN(c2ccccc2NC(=O)c2cccs2)CC1,-50.4
5,Cl.O=C(CN1CCCCCC1)Nc1ccc(Oc2ccccc2)cc1,-78.6
6,COc1ccc(-n2cc(-c3ccccc3)c3c(N4CCN(CCO)CC4)ncnc32)cc1,-42
7,Cc1cccn2c(=O)c3cc(C(=O)NC4CCCCC4C)n(C)c3nc12 (centres unmarked),13.7
8,O=C(CN1C(=O)c2ccccc2S1(=O)=O)NCCSCc1c(F)cccc1Cl,-29.7
9,O=[N+]([O-])c1ccc(-c2nnc(-c3ccccc3)c(NCCCO)n2)cc1,-67.3
10,O=C1c2ccccc2C(=O)C12OC2c1ccc(Cl)cc1Cl (centres unmarked),4.07
11,Cc1cccc(OCC(=O)N/N=C/c2cc([N+](=O)[O-])ccc2N2CCOCC2)c1,-9.73
12,COc1ccccc1-c1csc(NC(=O)c2cc(-c3cccs3)nc3ccccc23)n1,8.88
13,O=C(COc1ccc(-n2cnnn2)cc1)Nc1ccccc1OC(F)F,4.44
14,CC(C)CN1CCC(=O)N([C@H](COc2ccccc2)c2ccccc2)CC1,-75.3
15,COCC(=O)N1CCN(c2ccc([N+](=O)[O-])cc2)CC1,-62.7
16,O=C(c1ccccc1)N1CC(COc2ccccc2)OC(c2cccnc2)O1 (centres unmarked),-5.14
17,COC(=O)c1[nH]c2ccccc2c1NC(=O)CN1CCC(C(N)=O)(N2CCCCC2)CC1,-35.1
18,Cc1ccc(C(=O)COC(=O)CCC(=O)NC2CCCCC2)cc1C,14.8
19,Cc1nn(-c2ccccc2)c2[nH]c(=O)c(CNCc3ccc4c(c3)OCO4)cc12,-28.7

row,SMILES,"hERG current change (%, negative = inhibition) at 10uM [%]"
1,CCOc1ccc2nc(COC(=O)c3ccco3)c(C(C)=O)[n+]([O-])c2c1,0.493
2,CN(C(=O)CC1C(=O)NCCN1Cc1cccc(F)c1F)C1CC(C)(C)NC(C)(C)C1 (centres unmarked),26.1
3,CCc1ccc(S(=O)(=O)N2CCCC(N3CCN(c4ccc(OC)cc4)CC3)C2)cc1 (centres unmarked),-65.4
4,CN1CCN(c2ccc(Cl)cc2NC(=O)c2ccc([N+](=O)[O-])cc2)CC1,-10.6
5,CN(CC(=O)Nc1ccc(Cl)c(C(F)(F)F)c1)C(=O)CNC(=O)C1CCCCC1,-31.5
6,CCOc1cc(CNCCO)ccc1OCC(=O)NC(C)(C)C.Cl,15.7
7,COc1ccc(N2CCN(CCCNC(=O)C3(S(=O)(=O)c4ccc(Cl)cc4)CC3)CC2)cc1,-61.5
8,COc1ccc(OC)c(C2N(c3cc(C)on3)C(=O)C3CCCN32)c1 (centres unmarked),10.8
9,O=c1[nH]c(Nc2ccccc2Cl)cc2ccccc12,10.9
10,O=C(CSCc1ccco1)Nc1cc(C(F)(F)F)ccc1N1CCOCC1,-49
11,COc1cccc(-n2c(SCC(=O)NCCc3ccccc3)nnc2-c2ccoc2C)c1,-76.8
12,Cc1cc(OCc2cc(C(=O)N(Cc3nccn3C)C(C)C)no2)cc(C)c1Cl,-58.5
13,Clc1ccc2c(c1)C(C1=NCCN1)c1ccccc1CS2.O=C(O)/C=C\C(=O)O (centres unmarked),-8.02
14,CCC(C)NC(=S)Nc1ccc2nc(N3CCOCC3)cc(C)c2c1 (centres unmarked),5.86
15,Cc1cc(N2CCCCC2)n2nc(C)c(-c3ccccc3)c2n1,13.3
16,Cc1ccccc1-c1noc(N)c1C#N,0.198
17,O=C(NCc1ccco1)c1ccc(F)c(S(=O)(=O)N2CCCCC2)c1,-11.3
18,COc1ccc(CN2CCN(C3CCSCC3)CC2CCO)c(C)c1C (centres unmarked),-51.1
19,COc1ccccc1-c1nnc(SC(C(=O)c2c[nH]c3ccccc23)c2ccccc2)n1C (centres unmarked),20.8

row,SMILES,"hERG current change (%, negative = inhibition) at 10uM [%]"
1,O=C(NCc1ccccc1Cl)/C(=C\c1cccnc1)NC(=O)c1ccccc1,-48.7
2,CC(NCc1ccc(Cl)cc1)C(O)c1ccccc1.Cl (centres unmarked),0.613
3,Cc1ccc(S(=O)(=O)n2nc(OC(=O)c3ccccc3F)cc2N)cc1,9.49
4,Clc1ccccc1-c1nnc(-c2ccccc2Cl)o1,-2.56
5,CCc1ccc(NC(=O)c2cc(C(C)C)on2)cc1,-27.3
6,CN1CCN(c2ccc(S(=O)(=O)N3CCCCC3)cc2[N+](=O)[O-])CC1,-48
7,S=C(NC1CCCC1)N1CCN(c2ccc(Cl)cc2)CC1,-13.6
8,COc1ccc(-n2nc3c(c2NC(=O)COc2ccccc2)CS(=O)C3)cc1 (centres unmarked),-28.2
9,O=[N+]([O-])c1ccccc1S(=O)(=O)NCc1ccc(F)cc1,7.19
10,Cc1oc(-c2ccc(Cl)cc2)nc1CSCC(=O)NC1CCN(Cc2ccccc2)CC1,-73.1
11,Cc1cc(NC(=S)N(CCN2CCOCC2)Cc2ccccc2F)ccc1Cl,24.1
12,CC1CCCCC1NC(=O)COc1ncnc2sccc12 (centres unmarked),3.61
13,Nn1c(SCC(=O)NC2CCS(=O)(=O)C2)nnc1-c1cccs1 (centres unmarked),16.7
14,O=C1Nc2ccccc2/C1=C/c1cnc(-c2ccccc2)[nH]1,26.2
15,Cc1c(C(=O)NCc2ccccn2)sc2nc(-c3ccccc3)cn12,-18.6
16,COC1(OC)N=C(N)C2(C#N)C(c3ccc(F)cc3)C12C#N (centres unmarked),5
17,Cc1ccc(S(=O)(=O)N(C)c2ccccc2)cc1,-11.8
18,FC(F)(F)c1nc(SCc2ccc(Cl)cc2Cl)n[nH]1,-0.342
